Data published in PMC7862700, “An all-to-all approach to the identification of sequence-specific readers for epigenetic DNA modifications on cytosine”.

What was measured:
Test in all cases: DAPPL (digital affinity profiling via proximity ligation, sequencing); 10 mM Tris-HCl pH 7.5, 50 mM NaCl, 1 mM DTT, 4% glycerol, room temperature, 30 min; GST-TFs on glutathione beads, 16-mer random dsDNA library, 0.1% formaldehyde crosslink after washing; high values mean tight binding
FEV = biological target: T1, FEV (Homo sapiens, UniProt Q99581 1-238); conditions: protein: recombinant; tags: N-terminal GST; dsDNA, one strand shown
T1 sequence: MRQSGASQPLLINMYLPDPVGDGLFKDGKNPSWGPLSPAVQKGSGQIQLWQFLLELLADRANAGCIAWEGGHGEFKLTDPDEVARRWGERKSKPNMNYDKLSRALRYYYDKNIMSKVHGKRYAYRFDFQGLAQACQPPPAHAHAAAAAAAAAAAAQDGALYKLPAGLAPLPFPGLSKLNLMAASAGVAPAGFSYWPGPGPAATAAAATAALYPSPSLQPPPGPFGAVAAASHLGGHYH
Summary of the method: (§1)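 Each value of binding signal is a hexamer's read frequency for a factor divided by the same hexamer's frequency in the tag-only sample. Barcoded, bead-captured GST fusions of human transcription factors made in yeast were pooled with that sample and incubated with 200 nmole of a random double-stranded 16-mer DNA library in Tris/NaCl/DTT/glycerol buffer at room temperature for 30 min. Washing, 0.1% formaldehyde crosslinking, proximity ligation, PCR and Illumina NextSeq500 sequencing followed.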

ETV5 = ETV5 (Homo sapiens, UniProt P41161 1-510); conditions: protein: recombinant; tags: N-terminal GST; dsDNA, one strand shown
Sequence of ETV5 (P41161 whole entry): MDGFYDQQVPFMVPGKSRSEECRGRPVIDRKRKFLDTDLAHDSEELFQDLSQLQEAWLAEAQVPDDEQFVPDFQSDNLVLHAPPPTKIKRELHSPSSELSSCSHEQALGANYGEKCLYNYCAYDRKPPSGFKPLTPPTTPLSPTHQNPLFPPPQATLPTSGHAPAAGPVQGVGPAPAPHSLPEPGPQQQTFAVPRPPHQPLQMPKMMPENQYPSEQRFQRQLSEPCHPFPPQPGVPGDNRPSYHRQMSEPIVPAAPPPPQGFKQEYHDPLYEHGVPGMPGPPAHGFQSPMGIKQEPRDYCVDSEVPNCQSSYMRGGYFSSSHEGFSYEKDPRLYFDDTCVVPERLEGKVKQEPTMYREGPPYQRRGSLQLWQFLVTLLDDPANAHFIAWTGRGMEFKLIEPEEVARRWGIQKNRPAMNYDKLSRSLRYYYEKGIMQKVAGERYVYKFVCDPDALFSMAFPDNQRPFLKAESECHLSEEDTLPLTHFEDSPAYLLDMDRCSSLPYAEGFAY
Summary of the method: as §1

HSF1 = HSF1 (Homo sapiens, UniProt Q00613 1-529); conditions: protein: recombinant; tags: N-terminal GST; chain copies: 3; dsDNA, one strand shown
Sequence of HSF1 (Q00613 whole entry): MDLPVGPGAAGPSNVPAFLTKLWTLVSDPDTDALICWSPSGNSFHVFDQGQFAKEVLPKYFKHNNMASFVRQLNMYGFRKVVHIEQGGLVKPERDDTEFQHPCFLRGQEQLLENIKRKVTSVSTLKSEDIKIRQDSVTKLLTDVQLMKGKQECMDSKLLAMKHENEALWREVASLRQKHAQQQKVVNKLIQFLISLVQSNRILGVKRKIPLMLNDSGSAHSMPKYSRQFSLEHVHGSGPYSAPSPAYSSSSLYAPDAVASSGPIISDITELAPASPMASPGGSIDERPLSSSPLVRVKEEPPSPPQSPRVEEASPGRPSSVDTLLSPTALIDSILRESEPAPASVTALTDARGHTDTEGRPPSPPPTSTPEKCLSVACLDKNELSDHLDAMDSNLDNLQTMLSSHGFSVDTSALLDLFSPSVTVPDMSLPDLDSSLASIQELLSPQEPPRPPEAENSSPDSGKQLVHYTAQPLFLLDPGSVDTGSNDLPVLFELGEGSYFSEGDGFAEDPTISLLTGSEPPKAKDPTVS
Summary of the method: as §1

SPIC = biological target: T2, SPIC (Homo sapiens, UniProt Q8N5J4 1-248); conditions: protein: recombinant; tags: N-terminal GST; dsDNA, one strand shown
T2 sequence: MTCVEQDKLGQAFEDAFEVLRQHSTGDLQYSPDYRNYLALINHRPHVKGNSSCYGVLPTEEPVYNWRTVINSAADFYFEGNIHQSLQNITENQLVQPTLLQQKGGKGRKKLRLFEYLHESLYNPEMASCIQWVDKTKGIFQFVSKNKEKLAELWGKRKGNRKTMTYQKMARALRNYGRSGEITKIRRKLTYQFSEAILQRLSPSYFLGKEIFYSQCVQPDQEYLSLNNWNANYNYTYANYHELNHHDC
Summary of the method: as §1

ELF4 = ELF4 (Homo sapiens, UniProt Q99607 1-663); conditions: protein: recombinant; tags: N-terminal GST; dsDNA, one strand shown
Sequence of ELF4 (Q99607 whole entry): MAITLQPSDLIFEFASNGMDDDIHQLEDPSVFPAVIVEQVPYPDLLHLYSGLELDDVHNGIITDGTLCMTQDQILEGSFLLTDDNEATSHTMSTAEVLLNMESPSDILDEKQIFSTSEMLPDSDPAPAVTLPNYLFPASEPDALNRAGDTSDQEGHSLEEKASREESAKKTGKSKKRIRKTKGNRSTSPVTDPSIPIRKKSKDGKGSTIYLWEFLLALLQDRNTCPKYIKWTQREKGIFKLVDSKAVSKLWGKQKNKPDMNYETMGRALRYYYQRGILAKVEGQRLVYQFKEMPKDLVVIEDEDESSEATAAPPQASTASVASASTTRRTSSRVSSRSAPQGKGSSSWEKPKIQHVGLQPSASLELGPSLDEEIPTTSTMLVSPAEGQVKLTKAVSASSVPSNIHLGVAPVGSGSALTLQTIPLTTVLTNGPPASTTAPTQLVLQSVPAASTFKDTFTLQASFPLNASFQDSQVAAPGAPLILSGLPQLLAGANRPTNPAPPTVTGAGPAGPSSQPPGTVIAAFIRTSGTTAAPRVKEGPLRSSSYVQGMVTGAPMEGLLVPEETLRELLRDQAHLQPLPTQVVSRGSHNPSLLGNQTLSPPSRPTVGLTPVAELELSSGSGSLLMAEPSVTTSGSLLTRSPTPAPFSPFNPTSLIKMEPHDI
Summary of the method: as §1

ELK4 = biological target: T3, ELK4 (Homo sapiens, UniProt P28324-2 1-405); conditions: protein: recombinant; tags: N-terminal GST; dsDNA, one strand shown
T3 sequence: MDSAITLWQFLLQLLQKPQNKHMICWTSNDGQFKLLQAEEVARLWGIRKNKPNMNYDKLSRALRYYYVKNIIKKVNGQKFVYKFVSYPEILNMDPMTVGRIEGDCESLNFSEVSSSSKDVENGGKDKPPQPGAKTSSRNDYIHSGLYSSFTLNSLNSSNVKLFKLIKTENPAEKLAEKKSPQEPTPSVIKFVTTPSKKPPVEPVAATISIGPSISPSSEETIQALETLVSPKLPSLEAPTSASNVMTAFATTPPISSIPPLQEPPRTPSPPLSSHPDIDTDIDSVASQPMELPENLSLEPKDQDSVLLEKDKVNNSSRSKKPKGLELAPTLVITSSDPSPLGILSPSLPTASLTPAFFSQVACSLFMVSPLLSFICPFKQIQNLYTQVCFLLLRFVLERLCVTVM
Summary of the method: as §1

ETV2 = biological target: T4, ETV2 (Homo sapiens, UniProt O00321 1-342); conditions: protein: recombinant; tags: N-terminal GST; dsDNA, one strand shown
T4 sequence: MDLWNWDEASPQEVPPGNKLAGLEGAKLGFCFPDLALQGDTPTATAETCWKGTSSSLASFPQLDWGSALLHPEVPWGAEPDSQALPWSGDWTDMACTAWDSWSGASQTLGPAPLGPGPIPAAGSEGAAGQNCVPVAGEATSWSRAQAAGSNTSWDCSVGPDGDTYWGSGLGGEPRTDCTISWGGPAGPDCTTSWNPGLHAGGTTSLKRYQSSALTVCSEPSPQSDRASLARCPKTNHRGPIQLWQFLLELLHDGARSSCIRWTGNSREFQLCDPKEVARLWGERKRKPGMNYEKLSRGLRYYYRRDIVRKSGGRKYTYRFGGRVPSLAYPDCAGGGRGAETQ
Summary of the method: as §1

ELF3 = biological target: T5, ELF3 (Homo sapiens, UniProt P78545 1-371); conditions: protein: recombinant; tags: N-terminal GST; dsDNA, one strand shown
T5 sequence: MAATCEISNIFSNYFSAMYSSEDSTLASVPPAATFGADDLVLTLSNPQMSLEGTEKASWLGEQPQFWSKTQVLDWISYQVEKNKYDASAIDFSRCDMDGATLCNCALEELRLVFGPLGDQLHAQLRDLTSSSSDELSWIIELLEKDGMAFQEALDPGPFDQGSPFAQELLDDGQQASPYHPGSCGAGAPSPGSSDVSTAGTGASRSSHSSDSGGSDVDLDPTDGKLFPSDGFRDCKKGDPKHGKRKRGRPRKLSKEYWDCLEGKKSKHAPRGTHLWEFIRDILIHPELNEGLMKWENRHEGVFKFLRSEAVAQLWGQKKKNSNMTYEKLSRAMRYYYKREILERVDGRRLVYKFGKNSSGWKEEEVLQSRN
Summary of the method: as §1

CRX = CRX (Homo sapiens, UniProt O43186 1-299); conditions: protein: recombinant; tags: N-terminal GST; dsDNA, one strand shown
Sequence of CRX (O43186 whole entry): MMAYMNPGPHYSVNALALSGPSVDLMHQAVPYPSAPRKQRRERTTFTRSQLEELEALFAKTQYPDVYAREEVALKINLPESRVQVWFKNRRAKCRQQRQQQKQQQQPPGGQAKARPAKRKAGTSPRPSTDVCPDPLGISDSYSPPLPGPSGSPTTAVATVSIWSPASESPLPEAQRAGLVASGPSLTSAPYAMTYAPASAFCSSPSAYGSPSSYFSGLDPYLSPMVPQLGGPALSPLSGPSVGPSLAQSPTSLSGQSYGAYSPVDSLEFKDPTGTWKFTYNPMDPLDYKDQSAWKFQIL
Summary of the method: as §1

ETV1 = ETV1 (Homo sapiens, UniProt P50549 1-477); conditions: protein: recombinant; tags: N-terminal GST; dsDNA, one strand shown
Sequence of ETV1 (P50549 whole entry): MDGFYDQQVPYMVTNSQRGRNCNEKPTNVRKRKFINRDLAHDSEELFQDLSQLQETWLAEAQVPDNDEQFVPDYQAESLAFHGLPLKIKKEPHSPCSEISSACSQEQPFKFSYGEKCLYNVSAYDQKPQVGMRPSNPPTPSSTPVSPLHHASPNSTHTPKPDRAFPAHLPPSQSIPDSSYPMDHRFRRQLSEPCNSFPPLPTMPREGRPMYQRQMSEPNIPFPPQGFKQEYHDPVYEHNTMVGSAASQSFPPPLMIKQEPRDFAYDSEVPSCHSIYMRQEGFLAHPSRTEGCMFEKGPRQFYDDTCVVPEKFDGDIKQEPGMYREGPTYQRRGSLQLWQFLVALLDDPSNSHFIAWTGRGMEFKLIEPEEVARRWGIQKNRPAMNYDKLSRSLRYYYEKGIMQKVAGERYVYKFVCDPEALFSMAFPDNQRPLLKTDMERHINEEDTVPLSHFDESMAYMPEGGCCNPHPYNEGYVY
Summary of the method: as §1

ERF = biological target: T6, ERF (Homo sapiens, UniProt P50548 1-548); conditions: protein: recombinant; tags: N-terminal GST; dsDNA, one strand shown
T6 sequence: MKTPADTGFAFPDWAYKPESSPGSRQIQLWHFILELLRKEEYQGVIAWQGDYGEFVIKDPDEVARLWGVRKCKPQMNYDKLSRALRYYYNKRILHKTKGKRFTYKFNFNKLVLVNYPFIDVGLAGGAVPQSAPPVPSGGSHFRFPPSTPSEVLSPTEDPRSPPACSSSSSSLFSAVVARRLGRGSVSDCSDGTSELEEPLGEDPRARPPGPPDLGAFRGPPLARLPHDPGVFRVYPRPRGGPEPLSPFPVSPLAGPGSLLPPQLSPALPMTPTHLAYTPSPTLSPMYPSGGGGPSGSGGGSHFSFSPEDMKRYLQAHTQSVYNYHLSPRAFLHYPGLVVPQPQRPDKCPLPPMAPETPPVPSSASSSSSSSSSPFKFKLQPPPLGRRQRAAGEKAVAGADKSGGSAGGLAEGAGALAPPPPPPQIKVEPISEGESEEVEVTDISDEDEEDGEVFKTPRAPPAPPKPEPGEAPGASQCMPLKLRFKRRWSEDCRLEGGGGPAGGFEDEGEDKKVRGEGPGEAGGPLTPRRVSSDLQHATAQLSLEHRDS
Summary of the method: as §1

ETV3L = biological target: T7, ETV3L (Homo sapiens, UniProt Q6ZN32 1-361); conditions: protein: recombinant; tags: N-terminal GST; dsDNA, one strand shown
T7 sequence: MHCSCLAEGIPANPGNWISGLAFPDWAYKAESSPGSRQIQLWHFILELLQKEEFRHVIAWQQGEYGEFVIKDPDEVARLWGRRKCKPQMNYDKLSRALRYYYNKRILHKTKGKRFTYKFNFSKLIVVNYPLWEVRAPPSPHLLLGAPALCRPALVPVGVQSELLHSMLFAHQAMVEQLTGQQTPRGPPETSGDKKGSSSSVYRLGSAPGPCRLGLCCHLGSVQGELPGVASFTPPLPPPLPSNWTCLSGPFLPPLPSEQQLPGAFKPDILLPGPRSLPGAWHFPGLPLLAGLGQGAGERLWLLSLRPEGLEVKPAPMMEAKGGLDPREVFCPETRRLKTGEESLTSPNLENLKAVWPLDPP
Summary of the method: as §1

ETS2 = biological target: T8, ETS2 (Homo sapiens, UniProt P15036 1-469); conditions: protein: recombinant; tags: N-terminal GST; dsDNA, one strand shown
T8 sequence: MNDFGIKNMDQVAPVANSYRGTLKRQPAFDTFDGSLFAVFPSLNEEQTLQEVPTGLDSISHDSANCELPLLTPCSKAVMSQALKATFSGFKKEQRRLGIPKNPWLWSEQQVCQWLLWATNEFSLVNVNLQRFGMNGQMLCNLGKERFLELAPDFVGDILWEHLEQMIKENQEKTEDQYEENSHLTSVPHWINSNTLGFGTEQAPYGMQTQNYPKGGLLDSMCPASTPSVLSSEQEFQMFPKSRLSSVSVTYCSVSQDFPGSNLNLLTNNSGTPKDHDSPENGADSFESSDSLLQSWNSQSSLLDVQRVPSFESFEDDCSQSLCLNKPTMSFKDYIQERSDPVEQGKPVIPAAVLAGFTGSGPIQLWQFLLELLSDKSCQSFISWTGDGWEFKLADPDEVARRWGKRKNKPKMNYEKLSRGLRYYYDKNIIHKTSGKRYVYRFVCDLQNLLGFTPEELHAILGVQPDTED
Summary of the method: as §1

SPDEF = biological target: T9, SPDEF (Homo sapiens, UniProt O95238 1-335); conditions: protein: recombinant; tags: N-terminal GST; dsDNA, one strand shown
T9 sequence: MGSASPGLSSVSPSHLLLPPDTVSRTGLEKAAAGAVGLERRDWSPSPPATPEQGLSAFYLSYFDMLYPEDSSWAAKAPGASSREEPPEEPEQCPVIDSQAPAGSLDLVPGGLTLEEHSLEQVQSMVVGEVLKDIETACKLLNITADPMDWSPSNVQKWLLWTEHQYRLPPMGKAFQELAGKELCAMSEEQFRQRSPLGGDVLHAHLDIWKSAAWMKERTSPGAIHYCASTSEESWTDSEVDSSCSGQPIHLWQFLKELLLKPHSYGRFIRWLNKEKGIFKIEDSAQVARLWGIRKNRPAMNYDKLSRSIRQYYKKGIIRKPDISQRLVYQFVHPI
Summary of the method: as §1

ETV7 = biological target: T10, ETV7 (Homo sapiens, UniProt Q9Y603 1-341); conditions: protein: recombinant; tags: N-terminal GST; dsDNA, one strand shown
T10 sequence: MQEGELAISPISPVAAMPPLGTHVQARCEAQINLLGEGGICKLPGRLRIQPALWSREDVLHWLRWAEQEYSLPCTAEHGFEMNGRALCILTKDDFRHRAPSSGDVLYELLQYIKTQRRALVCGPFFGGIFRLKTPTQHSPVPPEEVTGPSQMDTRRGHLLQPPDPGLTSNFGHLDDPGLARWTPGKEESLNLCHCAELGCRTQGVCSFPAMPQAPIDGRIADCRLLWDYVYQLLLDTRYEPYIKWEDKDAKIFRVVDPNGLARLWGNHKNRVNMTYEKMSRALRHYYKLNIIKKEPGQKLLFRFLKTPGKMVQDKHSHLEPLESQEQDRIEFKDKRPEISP
Summary of the method: as §1

ELF5 = biological target: T11, ELF5 (Homo sapiens, UniProt Q9UKW6-2 1-255); conditions: protein: recombinant; tags: N-terminal GST; dsDNA, one strand shown
T11 sequence: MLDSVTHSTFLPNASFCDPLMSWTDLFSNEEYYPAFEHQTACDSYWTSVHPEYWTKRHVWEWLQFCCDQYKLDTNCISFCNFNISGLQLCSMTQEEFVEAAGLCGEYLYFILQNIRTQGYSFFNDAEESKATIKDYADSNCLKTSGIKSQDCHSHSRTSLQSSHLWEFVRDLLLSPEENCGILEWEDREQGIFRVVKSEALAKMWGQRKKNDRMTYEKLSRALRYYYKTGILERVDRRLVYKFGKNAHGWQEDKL
Summary of the method: as §1

ETV3 = biological target: T12, ETV3 (Homo sapiens, UniProt P41162-2 1-143); conditions: protein: recombinant; tags: N-terminal GST; dsDNA, one strand shown
T12 sequence: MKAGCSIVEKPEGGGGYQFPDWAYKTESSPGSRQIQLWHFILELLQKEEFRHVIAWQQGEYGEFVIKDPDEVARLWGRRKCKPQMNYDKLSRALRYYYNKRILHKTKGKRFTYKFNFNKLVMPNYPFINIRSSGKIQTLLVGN
Summary of the method: as §1

ETV6 = ETV6 (Homo sapiens, UniProt P41212 1-452); conditions: protein: recombinant; tags: N-terminal GST; dsDNA, one strand shown
Sequence of ETV6 (P41212 whole entry): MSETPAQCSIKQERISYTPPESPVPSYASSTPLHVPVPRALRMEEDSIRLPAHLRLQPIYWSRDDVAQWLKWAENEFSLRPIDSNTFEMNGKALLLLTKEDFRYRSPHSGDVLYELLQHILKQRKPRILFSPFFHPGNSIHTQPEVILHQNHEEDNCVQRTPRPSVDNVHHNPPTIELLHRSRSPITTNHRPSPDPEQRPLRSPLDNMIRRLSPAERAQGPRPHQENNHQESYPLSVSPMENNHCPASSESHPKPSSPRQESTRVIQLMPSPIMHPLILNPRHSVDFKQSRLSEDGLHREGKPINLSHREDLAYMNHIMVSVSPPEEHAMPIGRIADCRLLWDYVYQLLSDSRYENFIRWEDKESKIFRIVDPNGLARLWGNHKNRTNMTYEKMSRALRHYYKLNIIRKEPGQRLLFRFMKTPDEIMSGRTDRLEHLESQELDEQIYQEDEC
Summary of the method: as §1

TCTGAT
binding signal (FEV): 1.18 fold enrichment (6-mer frequency, TF over GST control) | binding signal (ETV5): 1.23 fold enrichment (6-mer frequency, TF over GST control) | binding signal (HSF1): 1.28 fold enrichment (6-mer frequency, TF over GST control) | binding signal (SPIC): 1.26 fold enrichment (6-mer frequency, TF over GST control) | binding signal (ELF4): 1.24 fold enrichment (6-mer frequency, TF over GST control) | binding signal (ELK4): 1.19 fold enrichment (6-mer frequency, TF over GST control) | binding signal (ETV2): 1.11 fold enrichment (6-mer frequency, TF over GST control) | binding signal (ELF3): 1.17 fold enrichment (6-mer frequency, TF over GST control) | binding signal (CRX): 1.55 fold enrichment (6-mer frequency, TF over GST control) | binding signal (ETV1): 1.15 fold enrichment (6-mer frequency, TF over GST control) | binding signal (ERF): 1.22 fold enrichment (6-mer frequency, TF over GST control) | binding signal (ETV3L): 1.29 fold enrichment (6-mer frequency, TF over GST control) | binding signal (ETS2): 1.29 fold enrichment (6-mer frequency, TF over GST control) | binding signal (SPDEF): 1.22 fold enrichment (6-mer frequency, TF over GST control) | binding signal (ETV7): 1.23 fold enrichment (6-mer frequency, TF over GST control) | binding signal (ELF5): 1.19 fold enrichment (6-mer frequency, TF over GST control) | binding signal (ETV3): 1.21 fold enrichment (6-mer frequency, TF over GST control) | binding signal (ETV6): 1.19 fold enrichment (6-mer frequency, TF over GST control)
